Compound activity (PubChem BioAssay)
KB-3-1 tox – qHTS assay for MDR1-selective chemotherapeutics: Primary screen using the parental adenocarcinoma cell KB-3-1 | KB-3-1 viability, CellTiter-Glo ATP luminescence, 72 h | Potency, µM (highest dose often 46.1 µM), hits mostly cytotoxic | 400,000 compounds, 1.4% hits | AID 1347075, 2019; further: nearly all actives have a fitted effect of over 60% in size
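Using CellTiter-Glo luminescence, growth of non-resistant KB-3-1 adenocarcinoma cells is assessed 72 h after pin-tool compound addition at 37 °C. Normalized responses across the concentration series yield fitted curves.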
DT40 TDP1 CPT – qHTS for Inhibitors of human tyrosyl-DNA phosphodiesterase 1 (TDP1): qHTS in cells in presence of CPT | Potency, µM (highest dose often 46.2 µM), inactives show at the highest dose activity change, negative = growth inhibition, hits mostly inhibitors | chicken DT40 Tdp1-/-;hTDP1 cells + 20 nM CPT, ATP luminescence, 48 h | 420,000 compounds, 12% hits; further: nearly all actives have a fitted effect of over 55% in size
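Chicken DT40 Tdp1-/- cells complemented with human TDP1, 400 cells/well, exposed to compounds plus 20 nM camptothecin for at least 48 h at 37 C; viability read as ATP content by CellTiter-Glo luminescence.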
HT1080NT lethal – qHTS for induction of synthetic lethality in tumor cells producing 2HG: qHTS for the HT-1080-NT fibrosarcoma cell line. HT-1080-NT fibrosarcoma viability, CellTiter-Glo ATP luminescence, 48 h. Potency, µM (titrated, usually from 46.1 µM), for the others: top-dose activity, negative = less viability, usual class: cytotoxic. 360,000 compounds, 1.6% hits;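 further: NT is the 2HG producing partner of a matched IDH1 knockdown line; 0% = DMSO-treated cells and -100% = media-only wells without cells; nearly all actives have a fitted effect of over 55% in size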
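Fibrosarcoma NT cells, 750 per well in 5% FBS RPMI, were exposed to compound for 48 hours. Viability: CellTiter-Glo luminescence.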
KB-V1 MDR tox – qHTS assay for MDR1-selective chemotherapeutics: Primary screen using the drug-selected MDR subline cells KB-V1. AID 1347076, 2019. 400,000 compounds, 3.4% hits. KB-V1 MDR cells viability, CellTiter-Glo, 72 h. Potency, µM (doses to about 46.1 µM), most hits filed as cytotoxic; further: nearly all actives have a fitted effect of over 60% in size
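Cytotoxicity via CellTiter-Glo luminescence after 72 h compound exposure at 37 degrees C. Cells: drug-selected KB-V1 line, DMEM phenol-red free plus 10% FBS. Compounds tested at multiple concentrations; normalized data fitted to concentration-effect curves.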
DT40 TDP1 no CPT – qHTS for Inhibitors of human tyrosyl-DNA phosphodiesterase 1 (TDP1): qHTS in cells in absence of CPT | AID 686978, 2013 | 420,000 compounds, 15% hits | Potency, µM (titrated, usually from 46.2 µM), inactives show at the top dose activity change, negative = growth inhibition, hits mostly inhibitors | DT40 Tdp1-/- hTDP1 cells, no CPT, ATP luminescence, 48 h; further: nearly all actives have a fitted effect of over 55% in size
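Seeded 400 DT40-hTDP1 cells/well (vehicle DMSO, no 20 nM CPT); pinned compounds; ≥48 hr at 37 °C; CellTiter-Glo luminescence as viability measure.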
HT1080 IDH1KD tx – qHTS for induction of synthetic lethality in tumor cells producing 2HG: qHTS for the HT-1080-IDH1KD cell line; HT-1080 IDH1 knockdown viability, ATP luminescence, 48 h; Potency, µM (series often up to 46.1 µM), inactives show at the top dose activity, negative = toxicity, usual class: cytotoxic; AID 686971, 2013; 360,000 compounds, 2% hits;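 further: 0% = DMSO wells and -100% = cell-free medium wells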
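In this qHTS, HT-1080 cells depleted of IDH1 are exposed for 48 h at 37 °C to compound titrations. Toxicity is scored from CellTiter-Glo luminescence, with DMSO as full viability and medium alone as none.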
Numbers without * were called inactive; i = inactive; ? = inconclusive; / = no result shown. Compounds with a hit are over-represented: about 19% of the library has one in this group of screens. The call rests on the fitted dose curve; in most records, active means well fitted curve in the direction sought with a large enough effect; inconclusive means small, poorly fitted or top-dose-only effect, or another doubt; inactive means no such curve, though single readings can be large; an effect the other way counts as inactive or inconclusive. Unless noted, on the % scale 0 is the no-effect control and ±100 the full control effect; potency means the concentration at half of the fitted maximal effect.

SMILES | KB-3-1 tox | DT40 TDP1 CPT | HT1080NT lethal | KB-V1 MDR tox | DT40 TDP1 no CPT | HT1080 IDH1KD tx
COc1ccc(C2C(C(=O)Nc3cccnc3)=C(C)Nc3nc(SCc4ccccc4)nn32)cc1 (stereo not drawn) | i | -24% | / | ? | -5% | /
CN(C)[C@@H](CO)c1nnc([C@H](CCC(=O)O)NC(=O)C2CCNCC2)o1 | i | -4% | 2% | i | 7% | 10%
COC(=O)c1sccc1NC(=S)N1CCCCC1 | i | 5% | -5% | i | -12% | -1%
CCc1ccc(CN2CCC(n3nccc3NC(=O)c3cccc(F)c3)CC2)cc1 | i | ? | 1% | ? | ? | -1%
CCNCC(=O)N1c2ccccc2CCc2ccc(NC(=O)OC(C)C)cc21 | i | ? | -25% | i | 16µM* | -17%
NNc1nc(-c2ccccc2)cc(-c2ccccc2)n1 | ? | 16µM* | -20% | i | ? | ?
COc1ccc(N2CCN(C(=O)c3cc4cc5ccc(Cl)cc5nc4o3)CC2)cc1 | i | -5% | / | ? | -8% | /
CCCCN1CC(c2nc3ccccc3n2CCCCOc2cccc(C)c2C)CC1=O (stereo not drawn) | i | ? | / | 18µM* | 21µM* | /
Cc1oc2ccc(O)cc2c1C(=O)c1ccc(Br)cc1 | i | -24% | ? | i | ? | ?
Fc1ccccc1COc1ccc(Br)cc1CNCc1ccncc1 | ? | ? | -28% | ? | ? | ?
CC12CN3CC(C)(CN(C1)C3c1ccc(F)cc1)C2 (stereo not drawn) | i | 1% | -5% | i | 8% | -5%
CN(C)Cc1cc(O)c(CN(C)C)cc1O | ? | 2.6µM* | 7% | i | 3.7µM* | 3%
Cc1ccc(NC(=S)Nc2cccc3ccccc23)cc1 | i | -28% | 0% | i | -12% | -14%
Nc1cc(S(=O)(=O)c2ccc(N3CCCCC3)c(N)c2)ccc1N1CCCCC1 | ? | 9.2µM* | -2% | ? | 12µM* | ?
CCOc1ccc(S(=O)(=O)N2CCOCC2)cc1NC(=O)CSC(=S)N1CCCC1 | i | ? | -7% | ? | ? | -2%
Cc1ccc(C(=O)OCC(=O)c2c[nH]c3ccccc23)cc1NC(=O)c1ccco1 | i | ? | -7% | ? | 21µM* | -12%
Cc1ccc(C(=O)c2cc([N+](=O)[O-])ccc2N2CCOCC2)c(C)c1 | 1µM* | 0.82µM* | ? | 0.58µM* | 0.92µM* | ?
COc1ccc(CNC(=S)Nc2cccc(OC)c2)cc1 | i | 1% | 18% | i | -13% | -2%
C=C(C)Cn1c(-c2ccc(OC)cc2)nc2ccccc21 | i | 13µM* | -3% | i | 15µM* | -11%
Cc1cccc(Cl)c1NC(=O)N1CCCN(c2ncccc2[N+](=O)[O-])CC1 | i | 4% | 20% | i | -5% | 8%
O=C(Cn1c(O)c(/C=C2\C=Nc3ccc(Br)cc32)sc1=O)N1CCCC1 | i | 21µM* | ? | i | ? | -13%
CCCOc1ccc(Nc2cc(C)nc(C)n2)cc1 | i | 23µM* | / | i | ? | /
Cc1sc(NC(=O)CN(Cc2ccc(F)cc2)C(=O)C(C)C)c(C(N)=O)c1C | i | 3.7µM* | ? | ? | 2.3µM* | 0%
Cc1cc(NC(=O)C2CCCN(S(=O)(=O)c3cccc4nsnc34)C2)ccc1Br (stereo not drawn) | i | 10µM* | / | i | ? | /
Cc1cc(C)cc(NC(=O)CSCc2cc(=O)c3ccc(C)c(C)c3[nH]2)c1 | i | 3% | / | i | -22% | /
SMILES | KB-3-1 tox | DT40 TDP1 CPT | HT1080NT lethal | KB-V1 MDR tox | DT40 TDP1 no CPT | HT1080 IDH1KD tx
COc1ccc(NC(=O)Cn2c(=O)oc3cc(S(=O)(=O)NC4CCCC4)ccc32)cc1OC | i | ? | / | i | 21µM* | /
Cc1ccn2c(=O)c(C(=O)NC(C)c3ccccc3)c(O)nc2c1 (stereo not drawn) | / | ? | / | / | 23µM* | /
Cc1cc(C)c2[nH]c(=O)c(CN(Cc3cccs3)C(=S)NCc3ccco3)cc2c1 | i | 13µM* | -8% | i | 10µM* | -11%
CCCn1c(=O)c2c(ncn2C)n(CCC)c1=O | i | ? | 0% | i | 3.7µM* | -2%
CCN(CC)CC#Cc1ccc(C)cc1 | i | 4% | 14% | i | -24% | 9%
O=C(NC(=S)Nc1c(Cl)cc(Cl)cc1Cl)c1ccccc1 | i | 23µM* | -6% | ? | 9.2µM* | -22%
CCC(=O)N1c2ccccc2CC1C(=O)NCc1ccc(N(C)C)cc1 (stereo not drawn) | i | -8% | / | i | -20% | /
CCOC(=O)C(=O)/C(C#N)=C/Nc1ccccc1 | i | 4% | 9% | ? | -9% | 18%
CCOc1ccc2[nH]c(=O)c(CN(CCOC)C(=O)N3CCOCC3)cc2c1 | i | 3% | 7% | i | -8% | 12%
COc1ccc(NS(=O)(=O)c2cccc(C(=O)N/N=C(\C)c3cccnc3)c2)cc1 | i | -17% | -2% | ? | -8% | -13%
Cc1ccc(C)c(NC(=O)Cn2cc(S(=O)(=O)Cc3cccc(Cl)c3)c3ccccc32)c1 | i | 16µM* | / | i | ? | /
Cc1ccc(C)c(NC(=S)NNC(=O)c2csc3c2CCCC3)c1 | i | -24% | -26% | ? | -22% | ?
